# Data reported in PubChem BioAssay.
# Calls of active or inactive are those of the source. Rule as the data show it, unless noted: active = inhibition above about 80%; inactive = the rest.
# Key:
# [1] = growth inhibition, single agent or in combination, cell-based, chromothripsis tumors, cisplatin or BGB combos (AID 1671449); settings: LFS_MB_P medulloblastoma cells;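 also: cells exposed for 96 hours; 0% = vehicle DMSO and 100% = killing by high DMSO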
# [2] = growth inhibition, single agent and combos, cell-based, chromothripsis tumors, cisplatin or BGB combos (AID 1671450); settings: HDN33 neuroblastoma cells, stronger effect = higher value;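 also: cells exposed to compound for four days; 0% = vehicle DMSO and 100% = cell killing by high DMSO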
# [3] = growth inhibition, single agents and combos, ICB984, cell-based, cisplatin or BGB combos, synergistic combos for chromothripsis tumors (AID 1671451; call rule not given here;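 also: cells exposed for 96 hours before readout; 0% = vehicle DMSO and 100% = killing by high DMSO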); settings: ICB984 medulloblastoma cells, drug combinations, stronger effect = higher value
# [4] = growth inhibition, single agents and combos, LFS_MB_1R, cell-based, cisplatin or BGB combos, synergistic combos for chromothripsis tumors (AID 1671452); settings: LFS_MB_1R medulloblastoma cells, stronger effect = higher value;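 also: cells exposed for 96 hours before readout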
# [5] = growth inhibition, single agents and combos, HTB85, cell-based, BGB or cisplatin IC20 combos, synergistic combos for chromothripsis tumors (AID 1671453); settings: HTB85 osteosarcoma cells, drug combinations, stronger effect = higher value;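 also: cells exposed for 96 hours before readout; 0% = vehicle DMSO and 100% = high DMSO killing control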
# [6] = growth inhibition, single agents and combos, CRL2098, cell-based, BGB or cisplatin IC20 combos, synergistic combos for chromothripsis tumors (AID 1671454); settings: CRL2098 osteosarcoma cells, drug combinations, stronger effect = higher value;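 also: cells exposed for 96 h before readout; 0% = vehicle DMSO and 100% = killing by high DMSO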
# [7] = growth inhibition, single agents and combos, HD-MB03, cell-based, BGB or cisplatin IC20 combos, synergistic combos for chromothripsis tumors (AID 1671455; in the data active = inhibition above about 83%;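 also: 0% = vehicle DMSO and 100% = high DMSO as cytotoxic control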); settings: HD-MB03 medulloblastoma cells, stronger effect = higher value
# [8] = growth inhibition, single agents and combos, UWB1.289, cell-based, BGB or cisplatin combos, synergistic combos for chromothripsis tumors (AID 1671456); settings: UWB1.289 ovarian carcinoma cells, stronger effect = higher value;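 also: cells exposed to compound for four days; 0% = vehicle DMSO and 100% = killing by high DMSO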
# [9] = growth inhibition, single agents and combos, LFS_MB_2R, cell-based, cisplatin combos, synergistic combos for chromothripsis tumors (AID 1671457); settings: LFS_MB_2R medulloblastoma cells, stronger effect = higher value;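 also: cells exposed to compound for four days before readout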
# [10] = growth inhibition, MDA-MB-436, cell-based, BGB or cisplatin combos, synergistic combos for chromothripsis tumors (AID 1671458; call rule not given here;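 also: cells exposed for 96 hours; 0% = vehicle DMSO and 100% = killing by high DMSO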); settings: MDA-MB-436 breast carcinoma growth inhibition, drug combinations, stronger effect = higher value
# [11] = UWB1.289_BRCA1 ovarian cancer growth, cell-based, BGB or cisplatin combinations (AID 1671459); settings: UWB1.289 BRCA1 ovarian carcinoma, drug combinations, stronger effect = higher value
# [12] = drug combination toxicity in non-malignant astrocytes – cell-based, BGB or cisplatin IC20 combos, cytotoxicity control for chromothriptic childhood tumor combination screen (AID 1671460); settings: Human astrocytes, viability inhibition, drug combinations, at 0.5 µM, stronger effect = higher value;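 also: cells exposed to compounds for 96 hours before viability readout; 0% = vehicle and 100% = killing control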
# [13] = BT084 cell growth, single and combined drugs, ICGC_MB145, cisplatin and BGB IC40 combos (AID 1671461); settings: BT084 medulloblastoma cells, drug combinations, stronger effect = higher value;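 also: cells exposed to drugs for 96 hours; 0% = vehicle DMSO and 100% = high DMSO full killing control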
# [14] = RCMB18 cell growth, single agent and combined, cisplatin and BGB IC40 combos (AID 1671462); settings: RCMB18 medulloblastoma cells, stronger effect = higher value;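 also: cells exposed to compound for four days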
# [15] = CRL1545 cell growth, single agent and combined, cisplatin and BGB IC20 combos (AID 1671464); settings: CRL1545 osteosarcoma cells, stronger effect = higher value;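 also: cells exposed to compound for 96 hours before readout; 0% = vehicle DMSO and 100% = high DMSO killing control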
# [16] = measured here: combination with BGB IC40, at 0.05 µM
# [17] = measured here: with BGB IC20 combination, at 0.5 µM
# [18] = measured here: with cisplatin IC20 combination, at 0.5 µM
# [19] = measured here: combination with cisplatin, at 0.5 µM
# [20] = measured here: combination with cisplatin, at 5 µM
compound,measurement,setting,value
CC(C)(O)[C@H]1CC[C@@](C)(C2[C@@H](O)C[C@@]3(C)[C@@H]4C[C@H](O)C5C(C)(C)[C@@H](O)CCC56CC46CC[C@]23C)O1 (stereo partly drawn),inhibition,"[1]; at 0.5 µM, stronger effect = higher value",-20.9% (inactive)
same,inhibition,"[1]; measured here: combination with BGB IC20, at 0.005 µM",-17.4%
same,inhibition,"[1]; measured here: combination with BGB IC40, at 0.005 µM",78.4%
same,inhibition,[1]; [16],-19.9%
same,inhibition,"[1]; measured here: combination with cisplatin, at 0.5 µM, stronger effect = higher value",-28%
same,inhibition,"[1]; measured here: combination with cisplatin, at 5 µM, stronger effect = higher value",-7.56%
same,inhibition,"[2]; BGB combo, at 5 µM",-24.9%
same,inhibition,[2]; at 0.5 µM,2.8% (inactive)
same,inhibition,"[2]; cisplatin combo, at 5 µM",-13.8%
same,inhibition,[2]; [17],-6.04%
same,inhibition,[2]; [18],14.5%
same,inhibition,"[2]; single agent, at 5 µM",-12.8%
same,inhibition,"[3]; BGB IC20 combo, at 0.005 µM",-5.6%
same,inhibition,"[3]; BGB IC40 combo, at 0.005 µM",-12.2%
same,inhibition,"[3]; BGB IC40 combo, at 0.05 µM",-16.5%
same,inhibition,[3]; at 0.5 µM,-16.2% (inactive)
same,inhibition,"[3]; cisplatin combo, at 0.05 µM",-22.4%
same,inhibition,"[3]; cisplatin combo, at 0.5 µM",-30.1%
same,inhibition,"[3]; cisplatin combo, at 5 µM",-15.7%
same,inhibition,"[3]; measured here: 5 uM single agent, at 5 µM",-12.4%
same,inhibition,[4]; at 0.5 µM,-15.4% (inactive)
same,inhibition,[4]; [16],-5.25%
same,inhibition,[4]; [19],-36.6%
same,inhibition,[4]; [20],-6.73%
same,inhibition,[5]; at 0.5 µM,-5.42% (inactive)
same,inhibition,"[5]; measured here: with BGB IC20, at 0.5 µM",4.96%
same,inhibition,"[5]; measured here: with BGB IC20, at 5 µM",-8.72%
same,inhibition,"[5]; measured here: with cisplatin IC20, at 0.5 µM",-17.2%
same,inhibition,"[5]; measured here: with cisplatin IC20, at 5 µM",-11.8%
same,inhibition,"[5]; single agent, at 5 µM",5.09%
same,inhibition,[6]; at 0.5 µM,-14.8% (inactive)
same,inhibition,"[6]; measured here: combination with BGB at IC20, at 0.5 µM",-24.4%
same,inhibition,"[6]; measured here: combination with cisplatin at IC20, at 0.5 µM",-18.8%
same,inhibition,[7]; at 0.5 µM,-9.5% (inactive)
same,inhibition,"[7]; measured here: combo with BGB at IC20, at 0.5 µM",-9.93%
same,inhibition,"[7]; measured here: combo with cisplatin at IC20, at 0.5 µM",-11.4%
same,inhibition,[8]; at 0.5 µM,0.78% (inactive)
same,inhibition,"[8]; measured here: inhibition with BGB combination, at 0.05 µM",-14.1%
same,inhibition,"[8]; measured here: inhibition with cisplatin combination, at 0.05 µM",-5.37%
same,inhibition,[9]; at 0.5 µM,-6.35% (inactive)
same,inhibition,[9]; [19],-24.6%
same,inhibition,[9]; [20],-28.9%
same,inhibition,[10]; at 0.5 µM,-12% (inactive)
same,inhibition,"[10]; measured here: BGB combination, at 0.5 µM",-4.92%
same,inhibition,"[10]; measured here: BGB combination, at 5 µM",-19.3%
same,inhibition,"[10]; measured here: cisplatin combination, at 0.5 µM",-27.4%
same,inhibition,"[10]; measured here: cisplatin combination, at 5 µM",-20.3%
same,inhibition,"[11]; BGB combination, concentration series, at 5 µM",9.93%
same,inhibition,[11]; at 0.5 µM,-4.21% (inactive)
same,inhibition,"[11]; cisplatin combination, concentration series, at 5 µM",7.75%
same,inhibition,[12],0.26% (inactive)
same,inhibition,[12]; measured here: combo with BGB IC20,10.1%
same,inhibition,[12]; measured here: combo with cisplatin IC20,-8.09%
same,inhibition,[13]; at 0.5 µM,-8.31% (inactive)
same,inhibition,"[13]; cisplatin combination, at 0.5 µM",-3.58%
same,inhibition,"[13]; cisplatin combination, at 5 µM",-121%
same,inhibition,"[13]; measured here: BGB IC40 combination 0.05 uM, at 0.05 µM",-25.1%
same,inhibition,"[13]; single agent, at 5 µM",-6.41%
same,inhibition,[14]; at 0.5 µM,-30.6% (inactive)
same,inhibition,"[14]; cisplatin combo, at 5 µM",-6.31%
same,inhibition,"[14]; measured here: BGB IC40 combination, at 0.05 µM",-14.5%
same,inhibition,[14]; [19],-79%
same,inhibition,"[14]; single agent, at 5 µM",-0.285%
same,inhibition,[15]; at 0.5 µM,8.92% (inactive)
same,inhibition,[15]; [17],-5.47%
same,inhibition,[15]; [18],14.8%
same,inhibition,"[15]; single agent, at 0.05 µM",-11.3%
same,inhibition,"[15]; single agent, at 5 µM",-13%
